The list is not random: actives were taken first. Their share in the collection is about 2.8%.
SENP8 block-1 – blocks human SENP8 cleavage of Nedd8 substrate | Q96LD8 | recombinant SENP8, Nedd8 substrate fluorescence | inhibition, % at 20 µM | 360,000 tested, 0.64% active | AID 602440; in the data active = inhibition mostly above about 40%, no sharp cut-off; inactive = mostly below about 27%
Target sequence (Q96LD8 whole entry, looked up): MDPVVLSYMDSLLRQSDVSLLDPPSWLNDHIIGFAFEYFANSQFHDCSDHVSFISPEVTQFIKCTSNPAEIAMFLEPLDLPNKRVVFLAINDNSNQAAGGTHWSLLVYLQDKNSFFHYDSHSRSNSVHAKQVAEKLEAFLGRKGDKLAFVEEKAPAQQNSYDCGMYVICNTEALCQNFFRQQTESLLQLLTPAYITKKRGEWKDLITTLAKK
SENP6 block – inhibitors of human SENP6 protease; inhibition, % at 10 µM; 330,000 tested, 1.8% active; Recombinant SENP6 catalytic domain, aminoluciferin luminescence; Q9GZR1; AID 2599;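 active = inhibition above about 50% at the single tested dose, limit read from the data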;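 also: plate controls were DMSO wells with enzyme for no effect and DMSO wells lacking enzyme for full effect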
SENP8 block-2 – SENP8 protease inhibition | Q96LD8 | purified SENP8, Z-RLRGG-aminoluciferin cleavage, luminescence | inhibition, % at 10 µM | 330,000 tested, 1.2% active | AID 2540; in the data active = inhibition above about 50%
SENP7 inh – SENP7 protease inhibition; Q9BQF6; recombinant SENP7, Z-RLRGG-aminoluciferin luminescence, 40 min; inhibition, % at 5 µM; 330,000 tested, 1.5% active;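 active = inhibition above about 50% at the single test dose, limit read from the data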;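 also: plate controls were DMSO with enzyme for no effect and no enzyme buffer wells for full effect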
HSP90 refold inh – HSP90 refolding inhibition in rabbit reticulocyte lysate; AID 1789; 290,000 tested, 0.91% active; luciferase refolding luminescence, 3 h; inhibition, % at 5.6 µM;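 active = inhibition above the screen-wide mean plus 3 SD, computed separately per campaign, cut at about 16% in these data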;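 also: 0% = DMSO wells and 100% = 60 µM geldanamycin wells; inhibitors lower the luminescence because luciferase stays unfolded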
SENP8 confirm – confirmation of human SENP8 protease inhibitors | 6,200 tested, 40% active | shares compounds with SENP7 inh | inhibition, % at 12.5 µM | AID 488912 | Recombinant SENP8, Z-RLRGG-aminoluciferin luminescence, 60 min;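 active = mean inhibition across replicates above about 50%, limit read from the data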
SENP6 conf – confirmation of human SENP6 protease inhibitors; shares compounds with SENP7 inh; recombinant SENP6, Z-RLRGG-aminoluciferin luminescence; inhibition, % at 12.5 µM; 6,200 tested, 58% active
SENP7 confirm – confirmation of human SENP7 protease inhibitors | shares compounds with SENP7 inh | recombinant SENP7, Z-RLRGG-aminoluciferin luminescence, 40 min | inhibition, % at 12.5 µM | 6,200 tested, 69% active | AID 488917
Casp3 SENP sel – inhibits human caspase-3 in SENP selectivity test; shares compounds with SENP7 inh; purified caspase-3, Z-DEVD-aminoluciferin luminescence, 60 min; inhibition, % at 12.5 µM; 6,200 tested, 60% active;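 active = mean inhibition above about 50%, limit read from the data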;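 also: plate controls were enzyme with DMSO for no effect and wells without caspase-3 for full effect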
Target sequence (P42574 28-227 limits assumed): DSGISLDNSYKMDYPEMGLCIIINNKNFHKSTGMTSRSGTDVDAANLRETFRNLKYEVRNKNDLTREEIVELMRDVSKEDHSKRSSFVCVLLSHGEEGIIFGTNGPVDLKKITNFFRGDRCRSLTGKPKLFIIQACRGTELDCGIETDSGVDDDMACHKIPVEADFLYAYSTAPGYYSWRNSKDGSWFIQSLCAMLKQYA
Luc interf – interferes with luciferase luminescence in SENP counter-screen; 6,200 tested, 39% active; Pre-incubated SENP8/Z-RLRGG-aminoluciferin, luciferase luminescence interference; shares compounds with SENP7 inh; inhibition, % at 12.5 µM;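 active = mean inhibition above about 50% when retested at one dose, limit read from the data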;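 also: plate controls were DMSO wells with completed reaction for no effect and substrate without enzyme for full effect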
Numbers without * were called inactive.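 The calls were made as follows, unless noted: active = mean inhibition above about 50% in the one-dose retest (limit read from the data); inactive = the rest.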

What do the screens show for `COC(=O)c1ccc2nc(-c3ccc(F)cc3)c(Cc3ccsc3)n2c1`?
SENP8 block-1: -369.1

What do the screens show for `Nc1ccc(-c2nc3cc(N)ccc3o2)cc1`?
SENP8 block-1: -469.3; SENP6 block: 51.7*; SENP8 block-2: 16.6; SENP7 inh: 40.9; HSP90 refold inh: 9.7; SENP8 confirm: 43.1; SENP6 conf: 34.4; SENP7 confirm: 76.9*; Casp3 SENP sel: 67.0*; Luc interf: 51.8*

How did C[C@H]1CCCCO[C@H](CN(C)Cc2ccccc2)[C@@H](C)CN([C@@H](C)CO)C(=O)c2cc(NC(=O)CCC(F)(F)F)ccc2O1 do in these assays?
SENP8 block-1: 18.7

Results for COC(=O)c1ccc(COc2ccc3c(C)c(C)c(=O)oc3c2C)o1 ?
HSP90 refold inh: 3.1

How did Cc1ccc(C(=O)Nc2ccc(Cl)cn2)cc1 do in these assays?
SENP8 block-1: 15.8; SENP6 block: 75.2*; SENP8 block-2: 58.8*; SENP7 inh: 59.1*; HSP90 refold inh: 6.8; SENP8 confirm: 48.1; SENP6 conf: 64.0*; SENP7 confirm: 90.4*; Casp3 SENP sel: 78.2*; Luc interf: 35.8

What do the screens show for `O=C(O)c1ccc(/C=C/c2ccc3cccc(O)c3n2)cc1`?
SENP8 block-1: -110.5; SENP6 block: 95.0*; SENP8 block-2: 94.9*; SENP7 inh: 98.4*; HSP90 refold inh: 3.4; SENP8 confirm: 98.0*; SENP6 conf: 98.6*; SENP7 confirm: 101.9*; Casp3 SENP sel: 96.8*; Luc interf: 78.4*

Results for COc1ccc2oc(=O)c(C(=O)Nc3ccccc3C)cc2c1 ?
SENP8 block-1: -12.3; SENP6 block: 64.9*; SENP8 block-2: 46.9; SENP7 inh: 73.7*; HSP90 refold inh: 0.5; SENP8 confirm: 38.4; SENP6 conf: 36.1; SENP7 confirm: 44.6; Casp3 SENP sel: 50.3*; Luc interf: 11.0

Results for O=C(Nc1nnc(Cc2ccccc2F)s1)Nc1ccccc1F ?
SENP8 block-1: 0.2; SENP6 block: 14.6; SENP8 block-2: -4.3; SENP7 inh: 85.4*; HSP90 refold inh: -7.5; SENP8 confirm: 9.8; SENP6 conf: 11.3; SENP7 confirm: 5.0; Casp3 SENP sel: 0.3; Luc interf: 0.0

What do the screens show for `CC1Sc2ccc(C(=O)OCc3ccccc3Cl)cc2NC1=O` (stereo not given)?
SENP8 block-1: -9.4; SENP6 block: 54.9*; SENP8 block-2: 5.9; SENP7 inh: 70.2*; SENP8 confirm: -24.0; SENP6 conf: -11.1; SENP7 confirm: -0.6; Casp3 SENP sel: 1.7; Luc interf: -5.3

What do the screens show for `Cc1occc1C(=O)Nc1cccc(/C=C/C(=O)O)c1`?
SENP8 block-1: 20.1; SENP6 block: 29.1; SENP8 block-2: -4.5; SENP7 inh: 11.5; HSP90 refold inh: -1.7

How did COc1ccc(NC(=O)CSCc2ccccc2C)cc1 do in these assays?
SENP8 block-1: 20.1; SENP6 block: 2.1; SENP8 block-2: -4.8; SENP7 inh: 11.0; HSP90 refold inh: 1.6

How did O=C(Nc1scc(-c2ccc(Br)cc2)c1C(=O)O)c1ccccc1F do in these assays?
SENP8 block-1: -36.2; SENP6 block: 88.0*; SENP8 block-2: 86.6*; SENP7 inh: 12.5; SENP8 confirm: 86.6*; SENP6 conf: 86.0*; SENP7 confirm: 67.6*; Casp3 SENP sel: 76.8*; Luc interf: 33.4

How did O=C(N/N=C/c1ccccc1)c1n[nH]c2c1CCCC2 do in these assays?
SENP8 block-1: -2.4; SENP6 block: 58.3*; SENP8 block-2: 47.4; SENP7 inh: 50.1*; HSP90 refold inh: 5.3; SENP8 confirm: 11.8; SENP6 conf: 39.1; SENP7 confirm: 69.2*; Casp3 SENP sel: 76.5*; Luc interf: 12.8

What do the screens show for `CCOC(=O)c1c(NC(=O)CN2C(=O)NC3(CCC(CC)CC3)C2=O)sc(C)c1-c1ccc(C)cc1` (stereo not given)?
SENP8 block-1: 7.9; SENP6 block: 9.0; SENP8 block-2: -1.4; SENP7 inh: 2.0; HSP90 refold inh: -3.3

Results for CCc1cc[n+](C2=C([O-])c3ccccc3C(=O)/C2=N\S(=O)(=O)c2cccs2)cc1 ?
SENP8 block-1: 89.8*; SENP6 block: 83.6*; SENP8 block-2: 53.1*; SENP7 inh: 47.0; HSP90 refold inh: 8.2; SENP8 confirm: 36.4; SENP6 conf: 80.3*; SENP7 confirm: 49.3; Casp3 SENP sel: 21.8; Luc interf: 3.4

How did CCN1c2ccccc2-c2nc3ccccc3n2C1c1ccco1 (stereo not given) do in these assays?
SENP8 block-1: -309.7; SENP6 block: -6.2; SENP8 block-2: 8.4; SENP7 inh: 0.0; HSP90 refold inh: 0.8

What do the screens show for `C=CCC1(CC=C)CCCN1C(=O)C1CCC(=O)N(Cc2ccc(Cl)cc2)C1` (stereo not given)?
SENP8 block-1: 12.9

How did CC(C)CCOP(=O)(c1ccc(N(C)C)cc1)C(O)c1ccccc1F (stereo not given) do in these assays?
SENP8 block-1: 21.7; SENP6 block: -3.5; SENP8 block-2: 4.1; SENP7 inh: 7.4; HSP90 refold inh: 0.0

How did O=C(Nc1ccc(Br)cc1)c1ccc2c(c1)OCO2 do in these assays?
SENP8 block-1: -1.2; SENP6 block: 34.3; SENP8 block-2: 6.4; SENP7 inh: 51.7*; HSP90 refold inh: 0.6; SENP8 confirm: 12.1; SENP6 conf: 18.6; SENP7 confirm: 69.8*; Casp3 SENP sel: 46.9; Luc interf: 1.5

How did CCCOc1ccc(C(=O)Nc2ccc(Cl)cn2)cc1 do in these assays?
SENP8 block-1: 7.2; SENP6 block: 78.0*; SENP8 block-2: 71.1*; SENP7 inh: 83.8*; HSP90 refold inh: 12.6; SENP8 confirm: 21.3; SENP6 conf: 22.6; SENP7 confirm: 50.5*; Casp3 SENP sel: 39.5; Luc interf: 20.4

What do the screens show for `CSc1ncccc1C(=O)OCc1ccccc1`?
SENP8 block-1: 21.2; SENP6 block: 53.7*; SENP8 block-2: 25.6; SENP7 inh: 17.6; HSP90 refold inh: 1.9; SENP8 confirm: 9.1; SENP6 conf: 19.3; SENP7 confirm: 59.9*; Casp3 SENP sel: 32.0; Luc interf: 31.5

How did Clc1ccc(-c2cn3c(n2)-c2ccccc2C3)cc1Cl do in these assays?
SENP8 block-1: 1.7; SENP6 block: 94.4*; SENP8 block-2: 92.7*; SENP7 inh: 98.2*; HSP90 refold inh: 1.9; SENP8 confirm: 43.3; SENP6 conf: 83.8*; SENP7 confirm: 93.8*; Casp3 SENP sel: 80.5*; Luc interf: 38.2

Bioassay records as filed in PubChem BioAssay.
